Measured values published in PubChem BioAssay (NCI).
Several values for one entry are separate records, joined by “and”; a condition that tells them apart may be missing. Equal entries are not always repeated. About 83,000 compounds went through this panel and 20% of them were active in at least one assay; those are over-represented in the sample as a whole.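 Negative percent growth values reflect cell death: -40 means 40% of the cells present at the start died, and -100 means all died.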 Activity calls are given as the source filed them. Rule for the calls: active = growth percent below 10; inactive = the rest.

Legend:
Assay in all cases: NCI-60 one-dose screen, 48 h (100 = growth as untreated, 0 = no growth, -100 = all killed)
Conditions in all cases: 10 µM
NCI-H23 lung = test system: NCI-H23 lung
NCI-H226 lung = test system: NCI-H226 lung
NCI-H322M lung = test system: NCI-H322M lung
HOP-62 NSCLC = test system: HOP-62 NSCLC
NCI-H460 lung = test system: NCI-H460 lung
HOP-92 NSCLC = test system: HOP-92 NSCLC
A549/ATCC NSCLC = test system: A549/ATCC NSCLC
786-0 renal = test system: 786-0 renal
NCI-H522 lung = test system: NCI-H522 lung
COLO 205 colon = test system: COLO 205 colon

SMILES	growth (NCI-H23 lung)	growth (NCI-H226 lung)	growth (NCI-H322M lung)	growth (HOP-62 NSCLC)	growth (NCI-H460 lung)	growth (HOP-92 NSCLC)	growth (A549/ATCC NSCLC)	growth (786-0 renal)	growth (NCI-H522 lung)	growth (COLO 205 colon)
COC12c3c(C)cc(O)c4c(=O)occ(c34)C(=O)C1C13COC(=O)c4c(O)cc(C)c(c41)C(=O)C2C3OC(C)=O (stereo unspecified)	99.7% (inactive)	100% (inactive)	95.4% (inactive)	82.3% (inactive)	97.9% (inactive)	-9.88% (active)	107% (inactive)	95.7% (inactive)		
O=[N+]([O-])c1cc[n+]([O-])c2ccccc12	-72.1% (active)	-17.8% (active)	-18.3% (active)	-47.9% (active)	-58.4% (active)	-41.6% (active)	-25.1% (active)	-49.2% (active)	-61.6% (active)	
CN(C)CC1(N)C(=O)NC(=O)NC1=O	98.6% (inactive)	87.7% (inactive)	104% (inactive)	98.1% (inactive)	107% (inactive)	112% (inactive)	94.2% (inactive)	102% (inactive)	96.4% (inactive)	
COc1cc([N+](=O)[O-])c2ncccc2c1[N+](=O)[O-]	73.4% (inactive)	77.1% (inactive)	103% (inactive)	105% (inactive)	87.3% (inactive)	95.7% (inactive)	97.9% (inactive)	77.7% (inactive)	-47.9% (active)	
[Cl][Sn]([c]1ccccc1)([c]1ccccc1)[c]1ccccc1	-71.6% (active)	-62% (active)	-89.5% (active)	-88.4% (active)	-66% (active)	-85.6% (active)	-93.6% (active)	-93.4% (active)	-82.2% (active)	
O=c1[nH]c2ccccc2n1C1CCN(CCCC(c2ccc(F)cc2)c2ccc(F)cc2)CC1	59.8% (inactive) and 38% (inactive)	92.1% (inactive) and 61.6% (inactive)	64.2% (inactive) and 67.5% (inactive)	84% (inactive) and -30.2% (active)	-0.452% (active) and 2.65% (active)	-42.3% (active) and 27.1% (inactive)	39.5% (inactive) and 10.9% (inactive)	-43.7% (active) and -57.1% (active)	62.3% (inactive) and 33.6% (inactive)	
C[C@]12CC[C@H]3[C@@H](CCC4=CC(=O)CC[C@@H]43)[C@@H]1CC[C@@H]2OC(=O)N(CCCl)N=O	55.7% (inactive)	55.8% (inactive)	45.6% (inactive)	44.8% (inactive)	-37.9% (active)	-11% (active)	40.7% (inactive)	17.9% (inactive)	39.7% (inactive)	58.8% (inactive)
[Cl][Hg][c]1ccc(Cl)s1	51.1% (inactive)	50.1% (inactive)	91.3% (inactive)	87.8% (inactive)	83.7% (inactive)	-70% (active)	97.2% (inactive)	-54.5% (active)	-98.1% (active)	
COC12C(COC(N)=O)C3=C(C(=O)C(C)=C(N)C3=O)N1CC1C2N1C (stereo unspecified)	6.66% (active)	64.2% (inactive)	30% (inactive)	32.3% (inactive)	-6.38% (active)	-0.595% (active)	47.5% (inactive)	31.1% (inactive)	17.7% (inactive)	
ClCc1ccc2ccccc2n1	85.2% (inactive)	78.2% (inactive)	100% (inactive)	59.4% (inactive)	110% (inactive)	79.8% (inactive)	102% (inactive)	103% (inactive)	95.4% (inactive)	128% (inactive)
COc1ccc2c(ccc3oc([N+](=O)[O-])cc32)c1	-9.56% (active)	-4.88% (active)	-10.7% (active)	-4.6% (active)	-3.44% (active)	10.8% (inactive)	0.82% (active)	-2.34% (active)	-52% (active)	-76.3% (active)
CC(Cc1ccc2c(c1)OCO2)NN (stereo unspecified)	90.5% (inactive)	87.1% (inactive)	99.5% (inactive)	73.9% (inactive)	105% (inactive)	76.6% (inactive)	82.8% (inactive)	88.2% (inactive)	84% (inactive)	99% (inactive)
CS(=N)(=O)CCC(N)C(=O)O (stereo unspecified)	95.2% (inactive)	101% (inactive)	108% (inactive)	98.3% (inactive)	112% (inactive)	106% (inactive)	97.8% (inactive)	102% (inactive)	96.9% (inactive)	
O=[N+]([O-])c1ccc(N(CCO)CCO)c2c1no[n+]2[O-]	10.1% (inactive)	0.462% (active)	-16% (active)	-34.1% (active)	-26.2% (active)	-35.5% (active)	4% (active)	-31.5% (active)	-62% (active)	-93.3% (active)
C#CC1(O)CCC(C(C)(C)C)CC1 (stereo unspecified)	105% (inactive)	111% (inactive)	110% (inactive)	115% (inactive)	112% (inactive)	87.9% (inactive)	94.2% (inactive)	107% (inactive)	122% (inactive)	114% (inactive)
O=[N+]([O-])/C=C/c1ccc([N+](=O)[O-])cc1	56.7% (inactive) and 68.7% (inactive)	114% (inactive)	90.4% (inactive) and 92.5% (inactive)	69.5% (inactive) and 107% (inactive)	19.9% (inactive) and 102% (inactive)	67.6% (inactive) and 97.8% (inactive)	44.2% (inactive) and 101% (inactive)	55.2% (inactive) and 98.1% (inactive)	81.6% (inactive) and 47.3% (inactive)	-8.72% (active) and 50.6% (inactive)
COc1cc(/C=C\[N+](=O)[O-])ccc1O	83.1% (inactive) and 77.3% (inactive)	91.2% (inactive) and 98.3% (inactive)	85.7% (inactive)	99.8% (inactive) and 101% (inactive)	96.6% (inactive) and 94% (inactive)	73.2% (inactive) and 102% (inactive)	89.2% (inactive) and 76.1% (inactive)	43.2% (inactive) and 90.8% (inactive)	-37.6% (active) and 87.2% (inactive)	73.6% (inactive) and 104% (inactive)
Cc1ccc(C(=O)C2C(c3ccccc3)N2C2CCCCC2)cc1 (stereo unspecified)	102% (inactive) and 88.4% (inactive)	100% (inactive) and 94.7% (inactive)	107% (inactive)	112% (inactive) and 101% (inactive)	98.6% (inactive) and 92% (inactive)	78.1% (inactive)	99.9% (inactive) and 105% (inactive)	101% (inactive) and 97.6% (inactive)	90.5% (inactive) and 75.5% (inactive)	
COc1ccccc1[As]=[As]c1ccccc1OC (stereo unspecified)	-86.8% (active)	-93.5% (active)	-80.8% (active)	-94.8% (active)	-42.6% (active)	-85.1% (active)	-88.1% (active)	-94.7% (active)	-80.6% (active)	
N#CCc1ccccc1	102% (inactive)	96.3% (inactive)	105% (inactive)	97.4% (inactive)	106% (inactive)	82.2% (inactive)	101% (inactive)	101% (inactive)	99.4% (inactive)	107% (inactive)
O=C(O)c1cc(Cc2ccc(O)c(C(=O)O)c2)ccc1O (tested in a mixture with another compound)	87.6% (inactive)	88.7% (inactive)	87% (inactive)	79.3% (inactive)	65.9% (inactive)	-49.4% (active)	79.9% (inactive)	78% (inactive)	-49.9% (active)	42.4% (inactive)
O=[N+]([O-])c1ccc(Br)c([N+](=O)[O-])c1	108% (inactive)	101% (inactive)	115% (inactive)	115% (inactive)	94.8% (inactive)	109% (inactive)	104% (inactive)	108% (inactive)	-28.5% (active)	
COc1cc(/C=C(/C)[N+](=O)[O-])ccc1O	61.1% (inactive) and 81.4% (inactive)	86.7% (inactive) and 91% (inactive)	66.7% (inactive) and 91.5% (inactive)	55.6% (inactive) and 47.6% (inactive)	43% (inactive) and 21.5% (inactive)	41.3% (inactive)	57.4% (inactive) and 48.9% (inactive)	50% (inactive) and -13.4% (active)	-78.2% (active) and -84.9% (active)	
